# Source: PubChem BioAssay AID1347426 (Functional Genomics Laboratory (NCATS/FGL), 2020)
# Hit rate of the full screen: of about 31,000 sequences, about 1,400 (4.5%) were called active.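 The calls were made as follows: active = median seed-adjusted z-score above 1 or below -1; inactive = the rest.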 Shown is part of a subset that was picked to be rich in actives.
# Assay: Novel Modifiers of Survival Motor Neuron (SMN) Protein: Gene Identification via Genome-wide siRNA Screen;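 also: luminescence tracks full-length SMN protein made from the SMN2 reporter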
# Conditions: HEK293T SMN2-luciferase reporter, siRNA knockdown, 72 h; actives lie on both sides
# Outline: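 Steps: spot 1 pmol siRNA, add Lipofectamine RNAiMax in serum-free DMEM, seed HEK293T SMN2–luciferase reporter cells; incubate 72 h at 37 °C; add ONE-Glo; normalize luminescence to control siRNA, log10, MAD. Candidates: |MAD| > 1.0.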
row,Sequence,median seed-adjusted z-score
1,GCAGAAUUCUGACGAUGAUTT against LEO1,1.2 (active)
2,GGAAUAUGAGGUGACCGUUTT against IL17RA,-1.29 (active)
3,GCCUAUUAUGGAGAAAAGATT against HES1,-0.262 (inactive)
4,GGCUGGUACCUGGAUGAGATT against FTCD,-0.27 (inactive)
5,UGAUCAACCUCAAGACGGATT against MED16,-0.6 (inactive)
6,GCUGCUAUUUGAUAGACCATT against HNRNPM,0.499 (inactive)
7,AGAUGUACGAGGAAAAGUATT against WNK4,0.385 (inactive)
8,CUAUUGUAAAAGUAUGGAATT against ARL6IP2,0.274 (inactive)
9,CCAUCGCAGAGGGAGAUAATT against USP43,0 (inactive)
10,CUUGGACACUGAAAACGCATT against ITGAM,-1.56 (active)
11,GGAAGAUUGUCGCUCCUCATT against TFAP2C,1.28 (active)
12,GGUCUGUUCUUCUUACAGATT against PRKCB1,0.0463 (inactive)
13,GGAUAUCGCACUUCACUCATT against ELL,-0.497 (inactive)
14,CGAGGACGAUGACUGCUUATT against LRP8,-0.547 (inactive)
15,AAAUCGAUCAGAUCAACAATT against CDC2L1,-1.14 (active)
16,GCCUAUCCUAGAACCAUCATT against KLK14,-0.0998 (inactive)
17,GGCUUAAACUUAGAGUCAATT against MYLIP,0.652 (inactive)
18,CGAAAUACGUGGAACUCAUTT against ACE,0.0874 (inactive)
19,AGAUAUAUAAAUCAACGAATT against LSM3,-1.36 (active)
20,ACAUUGUGGUAGCCUUGUATT against LYN,-0.178 (inactive)
21,GGACAUUGAUUAUAUUGGATT against GALC,0 (inactive)
22,GGAGUGAUGAUAACGAGGATT against LATS1,0 (inactive)

row,Sequence,median seed-adjusted z-score
1,GGUUAGCUUAUGUUACAUATT against E2F3,-0.215 (inactive)
2,GGCUUGACCUUUUUCGUCUTT against DYNC2H1,-0.613 (inactive)
3,CCACAGAGAUAAGCAGUCATT against IL15RA,-0.0113 (inactive)
4,CAGUUGUACUGGACGGCUATT against PALLD,-0.307 (inactive)
5,GAAUGUUAGUAGACGGGUUTT against IKZF5,0.399 (inactive)
6,GCACCAGGAUAUGUCUUAATT against YY1AP1,0.0453 (inactive)
7,CAGUUUCAACUUUAUCAGATT against RNF144B,0.642 (inactive)
8,CCCUGGAUGUCCUAUCUGATT against SLC2A1,-0.349 (inactive)
9,GCAAUGCCCUCUAUCAAUATT against IP6K1,-0.317 (inactive)
10,CCUGUAGAUUUGUCAACUATT against RANBP2,1.53 (active)
11,GGAUACUCUUCCUAUUCAATT against OMA1,0 (inactive)
12,CUUUCCGUGUGAAAUCAAATT against ZNF761,0.291 (inactive)
13,GCAAAGGCCUUGUACGUCATT against USP10,0.182 (inactive)
14,GGAUAGAAUAUGUAACGGUTT against SUPT6H,-2.54 (active)
15,GGACCUGCAUAUGAAAGUATT against PCDH8,-1.03 (active)
16,GACCAGAUCUUUAAUCUCATT against RGS10,0.304 (inactive)
17,GCAACACCCAGGUAGUUUUTT against EIF4A1,-1.05 (active)
18,GUGCAUCUCUUGACAAUUUTT against LIPI,0.65 (inactive)
19,GGAAGAAAUUAGCUAAAAATT against MKI67IP,0.426 (inactive)
20,GCCGAGCUCUUUAUCCUCUTT against TRHDE,0.429 (inactive)
21,GCCUCCUACUACUUCCGUUTT against SLC6A8,-0.0673 (inactive)
22,UCCACUGACUCGUAAAGUUTT against PROK2,-0.00826 (inactive)

row,Sequence,median seed-adjusted z-score
1,CCAUGUUUGAACAAGCCCATT against MYL7,-1.21 (active)
2,CAGUCCCUAUUUCAAAAUATT against PDE6G,0.0109 (inactive)
3,CCAUUGUCACGGGCUUGUATT against ENPP3,0.66 (inactive)
4,CCAUCGGCAUCACCUUCUATT against SLC35C2,-0.483 (inactive)
5,CAGAGGAACUGACACCAUUTT against ETFA,-0.0619 (inactive)
6,AGAUAAAGCGAUCUAAACUTT against ASCC3,-0.192 (inactive)
7,GUCCCGCUAUGACUACUUUTT against GRM2,-0.664 (inactive)
8,GUUGAUAAGUUUUACCGAUTT against ADAM19,0.0996 (inactive)
9,CAAAUCCUGUCUAACAAAATT against MYH7,0.659 (inactive)
10,AGUCAAGAACAAUACCCAATT against SNRPD2,-0.849 (inactive)
11,GAGUCACAGUCGUUAUUCUTT against CNOT4,-0.116 (inactive)
12,CAUGGAAAAUGAUGACGAATT against PPP4R2,0.211 (inactive)
13,CAACGAUCCCUGUACCAGUTT against GABBR2,-0.038 (inactive)
14,GGCUAUGACGGGAAGGAGATT against PTPN7,-0.189 (inactive)
15,GGAAGGAUAUUACACCUAUTT against MMP24,-1.28 (active)
16,GCAUGGAAGUGUACGAGUATT against THBS3,0.429 (inactive)
17,GAAGUGUUAUGUAAGGAGATT against EPHX2,0 (inactive)
18,CCACGUCUCUGGAGAGUUUTT against ALAD,0.0952 (inactive)
19,CGCUGAAACACGUCCAUUUTT against CHAD,0 (inactive)
20,GGAAUUACGGAGAUAUAGATT against TRRAP,-1.25 (active)
21,ACAAGAACCCUGACAAUAATT against DNAJB8,-1.09 (active)
22,GGCCUUUGGUGAAAACCGUTT against CLDN11,0.268 (inactive)

row,Sequence,median seed-adjusted z-score
1,AAAACUUACGAACAACAAATT against TBR1,-0.388 (inactive)
2,GCAUCCCACUACUACAAAUTT against KSR2,-0.371 (inactive)
3,GGGAAAAGCUUGACGAUUATT against RNF139,0.175 (inactive)
4,UGAAUUUCGUAGUUCCAUATT against CNOT8,0.375 (inactive)
5,GAGCACGACUGAAAAUGUATT against PTS,-0.103 (inactive)
6,CCAGAAAGCUUCAUCCACATT against MC1R,-0.64 (inactive)
7,GGACCUUUUUGUUAAGUCATT against RASD1,0.674 (inactive)
8,CAUAGAAGCGGAUACUUAUTT against GALM,-0.111 (inactive)
9,CGGUGACUGUGAACGGCAATT against DNAJB8,-1.09 (active)
10,GAGUCACAAUCGCAUGAAATT against FKBP9,0.359 (inactive)
11,CUACCAGGCUUAAUAGGAATT against GFM2,0.26 (inactive)
12,AGAUGUACCUGUUCGUGUATT against DNASE1L2,-0.228 (inactive)
13,CGAUAUAUGUGAUAUGCGUTT against ZNF740,-0.914 (inactive)
14,AAAGCAAGCUGUUACAAAATT against ACAT2,1.25 (active)
15,CAGGUCGACUGAUAGAUCATT against DDX42,-2.13 (active)
16,UCUUCGAGCAAGAAACUAATT against CD9,-1.02 (active)
17,GGUAAUCUUUAUGAAGAGATT against GCM1,0.0197 (inactive)
18,GCAUCCUCAUCAACCGCAATT against SAPS1,1.16 (active)
19,CGACCGUGGUGACAUGAUUTT against LRP3,-1.05 (active)
20,GCACGGAAUUUGAACAGUATT against SOX17,-0.46 (inactive)
21,UAUGGGCUCUUGAACCAAATT against MTNR1B,-0.393 (inactive)
22,AGAGCAAAACAGUCCGAUATT against PCDH8,-1.03 (active)

row,Sequence,median seed-adjusted z-score
1,GAAUAACUGCUGCUUGUAATT against TTRAP,-0.33 (inactive)
2,CGCUCAUGGACUUCGCCUATT against ZBTB7A,-0.344 (inactive)
3,GGGUUUAUAUCGAACGCAATT against RNF144B,0.642 (inactive)
4,GCCCUUGCCUUAUUGCUGATT against MED20,-1.66 (active)
5,CGACUACUACUACCCUGAUTT against CCR8,-0.206 (inactive)
6,GCCUGAACCUCAUCCUUAUTT against ENPP1,-0.273 (inactive)
7,CCCGGAUUGUUCCUACUGATT against ALG9,-0.267 (inactive)
8,GAAGAACUCGAAUAUGUCATT against ASNSD1,0.437 (inactive)
9,CAUUGGACAGUAUUACAAATT against UBE2U,-0.0545 (inactive)
10,CCACGCACAUACUAUCAAATT against HIVEP1,0.532 (inactive)
11,GGUGUUUGAUUGUGAGAAUTT against UBE2G1,0.174 (inactive)
12,UCACGUAGAGUCAUAUUUATT against HNRPA1P4,-0.906 (inactive)
13,GACUGGAAAUGAUUCGAGATT against RTCD1,0.0794 (inactive)
14,GCUUGACCCUUAGACGGAATT against LILRB3,0.0304 (inactive)
15,CAAGUGCGAUAUCACCUUATT against IL4,-0.192 (inactive)
16,GAAACAACUUGAUUUCGAATT against PCDHB8,1.15 (active)
17,ACAACAUCAUGAUCCGAGATT against PIK3CD,0.00831 (inactive)
18,CAGCAACCAGAGGAGUAUATT against TCF20,0.392 (inactive)
19,ACACCUACAUGAUGACGCATT against EVX2,0.181 (inactive)
20,GAAGAAUACAAACAGCAAUTT against CRCP,0 (inactive)
